Bioassay records from PubChem.
An excerpt weighted towards active compounds, which were near 11% of everything screened.
HCV inhibitor: inhibitors of hepatitis C virus infection. AID 651820. Potency, µM (top dose mostly 41.8 µM), inactives show top-dose activity change, negative = inhibition, usual class: inhibitors. Huh7.5.1 HCVcc-Cre infection, luciferase reporter, 44 h. 3.4% of 340,000 active
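Cells (1,000/well) were plated 4 h before compound, then infected with HCVcc-Cre virus (~0.5 moi). After 44 h further culture, infection was read as luciferase luminescence following a 15 min substrate incubation at room temperature.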
AMA1 RON2 block: AMA1-RON2 (P. falciparum) interaction inhibition; 0.2% of 360,000 active; Potency, µM (doses to about 58.2 µM), for inactives: top-dose activity change, negative = inhibition, usual class: inhibitors; AlphaScreen AMA1-biotinylated RON2 peptide binding; AID 720542;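 also: 0% = vehicle wells and -100% = peptide control; nearly all actives have a fitted effect of over 45% in size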
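AMA1 (3D7) with his tag at 25 nM final met compounds first, then biotinylated RON2 peptide at 25 nM; detection used donor plus acceptor beads, 10 µg/mL apiece, read by AlphaScreen after 30 min at room temperature.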
AmpC inh detg: inhibitors of E. coli AmpC beta-lactamase with detergent; AmpC hydrolysis of nitrocefin, absorbance 480 nm, 0.01% Triton; 0.041% of 370,000 active; Potency, µM (highest dose often 114 µM), without a hit: top-dose activity change, negative = inhibition, usual class: inhibitors;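 also: 0% = no-compound wells and -100% = no-enzyme wells; nearly all actives have a fitted effect of over 25% in size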
Target sequence (P00811 whole entry, looked up): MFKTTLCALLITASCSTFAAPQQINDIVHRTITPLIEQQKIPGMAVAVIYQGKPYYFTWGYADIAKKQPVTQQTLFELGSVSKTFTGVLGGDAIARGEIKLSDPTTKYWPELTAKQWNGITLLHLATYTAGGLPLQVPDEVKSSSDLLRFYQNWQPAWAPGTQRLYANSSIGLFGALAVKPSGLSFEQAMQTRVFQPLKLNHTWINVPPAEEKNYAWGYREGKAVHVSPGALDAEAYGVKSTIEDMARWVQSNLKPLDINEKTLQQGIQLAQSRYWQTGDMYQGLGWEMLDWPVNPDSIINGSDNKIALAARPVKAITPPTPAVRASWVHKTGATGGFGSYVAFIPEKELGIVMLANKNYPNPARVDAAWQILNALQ
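AmpC (5.3 nM in the dispensed reagent) in 20 mM phosphate pH 7.0 with 0.01% (detergent screen) or 0.0001% Triton X-100 was preincubated with compounds for 15 min at room temperature. Nitrocefin was then added from an 800 uM solution, and hydrolysis was followed at 480 nm.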
Pf growth 96h: P. falciparum growth inhibition at 96 hour, primary screen for plastid delayed-death inhibitors; P. falciparum luciferase reporter growth, 96 h; Potency, µM (highest dose often 28.7 µM), without a hit: top-dose activity change, negative = inhibition, hits mostly inhibitors; 6.9% of 320,000 active; AID 504834
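Cell-based qHTS: luciferase-tagged P. falciparum in erythrocytes (2% hematocrit, 0.05% parasitemia final) incubated with compounds for 96 hours, 37 C, 5% CO2; luciferase detection reagent then added and luminescence measured.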
AmpC inh no detg: AmpC beta-lactamase inhibition without detergent; P00811; AmpC nitrocefin hydrolysis, absorbance 480 nm, 0.0001% Triton; Potency, µM (series often up to 57.1 µM), inactives show at the top dose activity change, negative = inhibition, hits mostly inhibitors; 0.52% of 330,000 active;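 also: plate controls were no compound for no effect and no enzyme for full effect; nearly all actives have a fitted effect of over 20% in size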
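20 mM phosphate pH 7.0 + 0.01% (detergent screen) or 0.0001% Triton X-100; 5.3 nM AmpC reagent; cpd preinc 15 min RT; nitrocefin (800 uM stock) to start; A480 q20 s × 4 min; Activity was normalised to no-enzyme and no-compound control wells.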
Pf growth 48h: inhibits P. falciparum growth in the first generation, 48 h; P. falciparum luciferase growth in erythrocytes, 48 h; Potency, µM (doses to about 28.7 µM), for the others: at the top dose activity change, negative = inhibition, usual class: inhibitors; 5.9% of 310,000 active; AID 504832
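Luciferase-expressing parasites in RBCs, 2% Hct / 0.1% parasitemia final; RPMI 1640 + 0.5% Albumax; 37 C, 5% CO2, one generation; luminescence read-out, lower signal = inhibition.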
Numbers without * were called inactive; ? = inconclusive; / = not tested or not shown; [ ] = another dose, or the depositor's remark. Calls follow the shape of the dose curve; as a rule, active = well fitted curve in the direction sought with a large enough effect; inconclusive = small, poorly fitted or top-dose-only effect, or another doubt; inactive = no such curve, though single readings can be large; an effect the other way counts as inactive or inconclusive. Unless noted, % is scaled to controls: 0 for no effect and ±100 for the full control effect; potency is read from the fitted curve at half-maximal effect.

SMILES	HCV inhibitor	AMA1 RON2 block	AmpC inh detg	Pf growth 96h	AmpC inh no detg	Pf growth 48h
CCc1nc2ccc(C(=O)NCc3ccc(OC)c(OC)c3)cc2nc1CC	/	/	7%	/	/	/
CC1COc2ccccc2N1S(=O)(=O)c1ccc(Cl)cc1 (stereo unspecified)	-7%	7%	-11%	?	-22%	10µM*
CC(=O)NCCNc1nc2c(-c3cccc(C)c3)nnn2c2ccccc12	14µM*	0%	-5%	?	52%	-13%
CC(=O)Nc1c(C)nn(-c2ccccc2)c1N1CCC(C(=O)NCc2cccc(Cl)c2)CC1	/	/	10%	/	/	/
Cc1cc(C)cc(N(CC(=O)NCc2ccc3c(c2)OCO3)C(=O)CCC(=O)Nc2ccccn2)c1	-9%	6%	-2%	?	-6%	1.3µM*
Cc1ccccc1N/N=C/c1sc(=O)n(Cc2cccc(C(=O)O)c2)c1Cl	2%	-13%	-11%	?	-25%	?
CCCCCC(=O)N[C@@H](c1ccccc1)[C@@H](O)C(=O)O[C@H]1C[C@@]2(O)[C@@H](OC(=O)c3ccccc3)C3[C@](C)(C(=O)[C@H](OC(C)=O)C(=C1C)C2(C)C)[C@@H](O)C[C@H]1OC[C@@]31OC(C)=O (stereo partly specified)	?	-1%	?	?	207%	?
O=C(/C=C/c1ccccc1)NC(NC(=S)Nc1ccc(Cl)cc1)C(Cl)(Cl)Cl (stereo unspecified)	?	7%	3%	1%	-53%	6.6µM*
COc1ccc(S(=O)(=O)N2CCCCCC2)cc1C(=O)N(C)Cc1ccc(C(C)(C)C)cc1	14µM*	1%	-7%	13µM*	6%	?
COc1cccc(NC(=O)CSc2ccc3nnc(-c4ccccn4)n3n2)c1	13%	-1%	-4%	59%	-10%	37%
CCOC(=O)c1cnc2ccc(OC(F)(F)F)cc2c1Nc1ccccc1C(=O)O	/	/	-2%	/	/	/
O=[N+]([O-])c1ccc2c(OCc3nnc(-c4ccccc4Br)o3)ncnc2c1	-7%	30%	1%	9.3µM*	-27%	?
CCC(C(=O)Nc1ccccc1C(=O)OC)n1c(C)c2cnn(-c3ccccc3)c(=O)c2c1C (stereo unspecified)	/	/	24%	/	/	/
CCOC(=O)N1CCN(c2c(NCCN3CCN(Cc4ccccc4)CC3)c(=O)c2=O)CC1	23%	1%	?	5%	-10%	/
COC(=O)C1=C(c2ccc(OCc3ccccc3)cc2)C[C@@H]2CC[C@H]1N2C(=O)NCCCc1ccccc1	6.3µM*	7%	-6%	?	-11%	?
O=C(Nc1cc(Cl)ccc1Cl)C1(c2cccs2)CCOCC1	/	/	1%	/	/	/
O=C(CSc1nncn2c1cc1occc12)Nc1ccccc1C(F)(F)F	/	/	-2%	/	/	/
CCCOc1ccc(NC(=O)CC2C(=O)N(C)C(=S)N2Cc2cccs2)cc1 (stereo unspecified)	?	4%	0%	?	-2%	12µM*
COCCN(C)Cc1cn(-c2ccc(F)cc2F)nc1-c1ccccc1C	-4%	-10%	-1%	40%	148%	-71%
CO/N=C(/C(=O)N[C@@H]1C(=O)N2C(C(=O)O)=CCS[C@H]12)c1cnc(N)s1	/	/	50µM*	92%	-34%	0%
CCCCOc1ccc(C(=O)N(Cc2nc(-c3ccc(Cl)cc3)no2)C(C)C)cc1	/	/	18%	/	/	/
CCN(CC)c1ccc(NC(=O)COc2ccccc2C)cc1S(=O)(=O)Nc1ccccc1OC	?	16%[2.32 µM]	?	?	-24%	9.3µM*
CCOC(=O)C1=NNC(C(=O)c2ccc(C)cc2)C1c1ccc(C)cc1 (stereo unspecified)	-3%	-11%	-7%	22%	-22%	10µM*
